V-ATPase pHluor – regulators of yeast V-ATPase proton transport. response, % at 10 µM. AID 504577. 350,000 compounds, 0.37% hits. S. cerevisiae, pHLuorin cytosolic pH fluorescence; in the data active means response mostly above about 7.3%, no sharp cut-off; inactive means mostly below about 5.4%; further: actives read high
TIM10 inh – growth inhibitors of TIM10 yeast strain | S. cerevisiae TIM10 strain growth, BacTiter-Glo luminescence, 24 h | inhibition, % at 10 µM | 330,000 compounds, 1.4% hits | AID 463195;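 active means inhibition of 40% or more at the single tested concentration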;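 further: wild-type TIM10 isogenic control strain grown at permissive 25 °C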
NALP3 yeast inh – NALP3 inhibition in yeast | Yeast reconstituted NLRP3/ASC/caspase-1, beta-gal luminescence, 24 h | inhibition, % at 10 µM | 330,000 compounds, 0.39% hits;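 active means inhibition of 50% or more; inactive means inhibition below 50%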;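 further: plate controls were induced DMSO wells for no effect and uninduced yeast grown without galactose for full effect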
NALP1 yeast inh – NALP1 inhibition; S. cerevisiae NALP1/ASC/caspase-1 growth, X-gal OD620, 72 h; inhibition, % at 10 µM; 280,000 compounds, 0.61% hits; in the data active means inhibition mostly above about 24%, no sharp cut-off; inactive means mostly below about 32%
tim10-1 inh – inhibits growth of tim10-1 mutant yeast; S. cerevisiae tim10-1 ts strain growth, BacTiter-Glo, 24 h; inhibition, % at 20 µM; 330,000 compounds, 2.2% hits;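 active means inhibition of at least 40%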;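 further: mutant grown at 25 °C; 0% = DMSO wells with yeast and 100% = wells holding no yeast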
tim23-1 inh – inhibits growth of tim23-1 mutant yeast; inhibition, % at 20 µM; AID 463212; 330,000 compounds, 1.3% hits; S. cerevisiae tim23-1 growth, BacTiter-Glo luminescence, 24 h;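 active means growth inhibition of the mutant yeast at or above 50%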;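 further: temperature-sensitive mutant grown at 25 °C; plate controls were DMSO-treated mutant yeast for no effect and medium wells lacking yeast for full effect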
tim10-1 confirm – confirmation of tim10-1 mutant yeast growth inhibitors; 7,400 compounds, 56% hits; inhibition, % at 20 µM; S. cerevisiae tim10-1 ts strain growth, BacTiter-Glo, 24 h; AID 463213; shares compounds with tim10-1 inh;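 active means inhibition of yeast growth at or above a set limit in either of two repeat tests at 20 µM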;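 further: tim10-1 mutant grown at permissive 25 °C to find synthetic lethal compounds; 0% = DMSO yeast wells and 100% = medium wells without yeast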
tim10 confirm – TIM10 yeast growth inhibition, confirmed. shares compounds with TIM10 inh. 4,600 compounds, 63% hits. inhibition, % at 10 µM. S. cerevisiae tim10 strain growth, BacTiter-Glo luminescence, 24 h. AID 463215;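 active means inhibition of yeast growth at or above a set limit in either of two replicates at 10 µM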;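 further: this counterscreen used the strain with wild-type TIM10; 0% = yeast with DMSO and 100% = medium wells lacking yeast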
tim23-1 conf – tim23-1 yeast growth inhibition, confirmed. shares compounds with tim23-1 inh. S. cerevisiae tim23-1 growth, BacTiter-Glo luminescence, 24 h. inhibition, % at 20 µM. 4,400 compounds, 83% hits. AID 463218;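 active means inhibition above about 39% in either of two replicate wells at 20 µM, limit read from the data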;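 further: temperature-sensitive tim23-1 mutant grown at 25 °C; 0% = DMSO wells with yeast and 100% = medium wells without yeast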
An asterisk follows results filed as active. This is a sample that favours compounds with a hit; in the whole collection about 4.2% have one here.

Screening Cc1ccc(C(=O)Oc2cc(N)n(S(=O)(=O)c3ccc(F)cc3)n2)cc1 returned V-ATPase pHluor -1.8, TIM10 inh 44.7*, NALP3 yeast inh 10.2, NALP1 yeast inh -2.2, tim10-1 inh 49.1*, tim23-1 inh 51.8*, tim10-1 confirm 34.1*, tim10 confirm 49.4* and tim23-1 conf 42.7*.
`COc1ccc(/C=C/c2cc(C(=O)O)c3ccccc3n2)cc1` gave V-ATPase pHluor 0.2, TIM10 inh 25.7, NALP3 yeast inh 11.9, tim10-1 inh 14.6 and tim23-1 inh 33.1.
For CCOC(=O)CSc1nc(N)nc(C)c1Br the results were V-ATPase pHluor 1.4, TIM10 inh 3.0, NALP3 yeast inh 14.3, NALP1 yeast inh 0.4, tim10-1 inh 9.2 and tim23-1 inh 16.6.
Screening FC(F)(F)c1cccc(NC(=S)Nc2ccc(Cl)c(Cl)c2)c1 returned V-ATPase pHluor 0.8, TIM10 inh 75.6*, NALP3 yeast inh 5.0, NALP1 yeast inh 16.7, tim10-1 inh 72.9*, tim23-1 inh 85.8*, tim10-1 confirm 82.0*, tim10 confirm 73.3* and tim23-1 conf 89.8*.
Screening COc1ccc2cc3cc(C(=O)N4CCN(c5ccccn5)CC4)oc3nc2c1 returned V-ATPase pHluor -2.6, TIM10 inh 55.1*, NALP3 yeast inh 21.7, NALP1 yeast inh 13.0, tim10-1 inh 43.8*, tim23-1 inh 54.0*, tim10-1 confirm 27.2, tim10 confirm 58.8* and tim23-1 conf -2.1.
For CC(C)n1ncc2c(C(=O)NCC(=O)Nc3ccccc3Br)cc(C3CC3)nc21 the results were V-ATPase pHluor 1.9, TIM10 inh 7.8, NALP3 yeast inh 21.5, tim10-1 inh 42.1*, tim23-1 inh 52.8*, tim10-1 confirm 25.6 and tim23-1 conf 44.5*.
CN(C)Cc1nc2c(c(=O)[nH]1)C1(CCCCC1)Cc1ccccc1-2 was read as V-ATPase pHluor 0.6, TIM10 inh 44.4*, NALP3 yeast inh -2.1, NALP1 yeast inh 17.1, tim10-1 inh 48.9*, tim23-1 inh 21.9, tim10-1 confirm 38.3* and tim10 confirm 38.3*.
Cc1ccc(C)c(NC(=S)NC23CN4CN(CN(C4)C2)C3)c1 was read as V-ATPase pHluor -1.3, TIM10 inh 1.2, NALP3 yeast inh 10.2, NALP1 yeast inh 0.5, tim10-1 inh -3.6 and tim23-1 inh 10.9.
For COc1ccc(C2CCc3cc4c(cc3C2=NO)OCO4)cc1OC (centres undefined) the results were V-ATPase pHluor -0.9.
`Fc1ccccc1-c1nc(NC2CCCC2)c2ccccc2n1` gave V-ATPase pHluor 5.1, TIM10 inh 52.5*, NALP3 yeast inh 10.3, NALP1 yeast inh 24.8, tim10-1 inh 52.4*, tim23-1 inh 67.2*, tim10-1 confirm 50.1*, tim10 confirm 48.4* and tim23-1 conf 75.2*.
O=C(Nc1nc2ccccc2[nH]1)c1ccc(F)cc1 was read as V-ATPase pHluor 8.4, TIM10 inh 12.6, NALP3 yeast inh 17.6, NALP1 yeast inh 13.9, tim10-1 inh 8.5 and tim23-1 inh 8.0.
For CC(C)(C)NC(=O)COc1ccc(S(=O)(=O)N2CCCC2)cc1 the results were V-ATPase pHluor 1.1, TIM10 inh 7.6, NALP3 yeast inh -1.0, NALP1 yeast inh 6.2, tim10-1 inh -7.7 and tim23-1 inh 3.3.
COC(=O)c1cc(Br)c(=O)n(-c2ccccn2)c1 was read as V-ATPase pHluor 6.9, TIM10 inh -15.6, NALP3 yeast inh 3.5, NALP1 yeast inh -12.0, tim10-1 inh -9.7 and tim23-1 inh -4.4.
O=C(ONC1=NCCCCC1)c1ccc(Cl)cc1 was read as V-ATPase pHluor -3.9, TIM10 inh 87.4*, NALP3 yeast inh 27.1, NALP1 yeast inh 23.2, tim10-1 inh 52.2*, tim23-1 inh 60.8*, tim10-1 confirm 37.6*, tim10 confirm 84.2* and tim23-1 conf 41.1*.
For CCOC(=O)N1CCN(c2ccccc2OC)CC1 the results were V-ATPase pHluor 5.4, TIM10 inh 1.3, NALP3 yeast inh 24.4, NALP1 yeast inh 30.7, tim10-1 inh -14.6 and tim23-1 inh 38.7.
COc1ccc2sc3ccccc3c(=O)c2c1OC was read as V-ATPase pHluor 1.1, TIM10 inh 52.3*, NALP3 yeast inh 20.2, NALP1 yeast inh 1.1, tim10-1 inh 40.8*, tim23-1 inh 57.7*, tim10-1 confirm 56.8*, tim10 confirm 50.2* and tim23-1 conf 64.1*.
For COc1cc(OC)c(C(=O)/C=C/c2ccccc2)c(O)c1O the results were V-ATPase pHluor -2.3, TIM10 inh 39.4, NALP3 yeast inh 11.4, NALP1 yeast inh -9.4, tim10-1 inh 50.8*, tim23-1 inh 58.3*, tim10-1 confirm 32.4* and tim23-1 conf 62.9*.
For Cn1cccc1/C=N/n1c(-c2ccc(C(C)(C)C)cc2)n[nH]c1=S the results were V-ATPase pHluor 2.8, TIM10 inh 37.2, NALP3 yeast inh 19.9, NALP1 yeast inh 13.3, tim10-1 inh 44.0*, tim23-1 inh 53.7*, tim10-1 confirm 28.6 and tim23-1 conf 48.5*.
For O=C(COC(=O)c1ccc([N+](=O)[O-])o1)NCCc1ccccc1 the results were V-ATPase pHluor -0.3, TIM10 inh -156.9, NALP3 yeast inh 15.5, tim10-1 inh -165.8 and tim23-1 inh -7.9.
Screening O=c1[nH][nH]c(-c2ccccc2O)c1C(C[N+](=O)[O-])c1ccc(Br)cc1 (centres undefined) returned V-ATPase pHluor 4.9, TIM10 inh 53.4*, NALP3 yeast inh 32.8, NALP1 yeast inh 101.6*, tim10-1 inh 51.8*, tim23-1 inh 61.6*, tim10-1 confirm 43.5*, tim10 confirm -22.4 and tim23-1 conf 65.4*.
For C=CC[n+]1c(-c2ccc(Cl)cc2Cl)csc1Nc1c(C)n(C)n(-c2ccccc2)c1=O the results were V-ATPase pHluor -2.5, TIM10 inh 30.1, NALP3 yeast inh 27.1, NALP1 yeast inh -0.8, tim10-1 inh 48.8*, tim23-1 inh 52.3*, tim10-1 confirm 37.7* and tim23-1 conf 49.0*.
Screening NC(=O)N=Nc1c2[nH]c3ccccc3nc-2c2ccccc12 returned V-ATPase pHluor 0.8, TIM10 inh 52.5*, NALP3 yeast inh 42.2, NALP1 yeast inh -14.9, tim10-1 inh 43.8*, tim23-1 inh 55.8*, tim10-1 confirm 44.7*, tim10 confirm 62.4* and tim23-1 conf 51.9*.

Screens from PubChem.
